From PubChem BioAssay (NCATS)
Values without a mark were called inactive. Records with an inconclusive call do not appear. The list shows a part of the results. Activity calls are given as the source filed them. Unless noted, the call rests on the fitted dose curve; in most records, active means well fitted curve in the direction sought with a large enough effect; inconclusive means small, poorly fitted or top-dose-only effect, or another doubt; inactive means no such curve, though single readings can be large; an effect the other way counts as inactive or inconclusive.

Key:
[1] = S16 Schwann cell viability assay (CellTiter-Glo assay) (AID 624031); further: potency means the concentration at half of the fitted maximal effect; nearly all actives have a fitted effect of over 70% in size
Procedure, shortened: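 Concentration-effect curves come from CellTiter-Glo luminescence of S16 rat Schwann cells after 24 h compound exposure. Each reading was normalized to DMSO wells (0%) and wells without cells, and curves were ranked by r2 and response magnitude.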

[2] = qHTS Assay for Identifying Gametocytocidal Compounds (AID 743244); further: potency means the concentration at half of the fitted maximal effect; settings: P. falciparum 3D7 stage III-V gametocytes, alamarBlue, 72 h; max response: hits give low values
Procedure, shortened: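 Compounds are pinned into medium, gametocytes (stage III–V, 3D7, 20,000 cells/well) added, and plates held 72 h at 37 °C in 5% CO2. AlamarBlue follows for 24 h before fluorescence reading.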

[3] = qHTS screen for small molecules that inhibit ELG1-dependent DNA repair: Hit Confirmation in Cell-Based Luciferin Assay (AID 624247); settings: cell-free firefly luciferase luminescence counter-screen, ViewLux; further: potency means the concentration at half of the fitted maximal effect
Procedure, shortened: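 Compounds were added to luciferase substrate reagent, with DMSO-only wells as vehicle controls. Luciferase enzyme was added after the compounds, and the signal was recorded as luminescence.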

[4] = target: ATPase family AAA domain-containing protein 5 (Homo sapiens) (UniProt Q96QE3); assay: HTS assay for small molecules that inhibit ELG1-dependent DNA repair in human embryonic kidney (HEK293T) cells expressing luciferase-tagged ELG1: Hit Confirmation (AID 624248); settings: HEK293T ELG1-luciferase levels, luminescence; cells co-treated with 5-fluorouridine; further: potency means the concentration at half of the fitted maximal effect; nearly all actives have a fitted effect of over 55% in size
Sequence of ATPase family AAA domain-containing protein 5 (Homo sapiens) (Q96QE3 whole entry, looked up, the tested form may be a part): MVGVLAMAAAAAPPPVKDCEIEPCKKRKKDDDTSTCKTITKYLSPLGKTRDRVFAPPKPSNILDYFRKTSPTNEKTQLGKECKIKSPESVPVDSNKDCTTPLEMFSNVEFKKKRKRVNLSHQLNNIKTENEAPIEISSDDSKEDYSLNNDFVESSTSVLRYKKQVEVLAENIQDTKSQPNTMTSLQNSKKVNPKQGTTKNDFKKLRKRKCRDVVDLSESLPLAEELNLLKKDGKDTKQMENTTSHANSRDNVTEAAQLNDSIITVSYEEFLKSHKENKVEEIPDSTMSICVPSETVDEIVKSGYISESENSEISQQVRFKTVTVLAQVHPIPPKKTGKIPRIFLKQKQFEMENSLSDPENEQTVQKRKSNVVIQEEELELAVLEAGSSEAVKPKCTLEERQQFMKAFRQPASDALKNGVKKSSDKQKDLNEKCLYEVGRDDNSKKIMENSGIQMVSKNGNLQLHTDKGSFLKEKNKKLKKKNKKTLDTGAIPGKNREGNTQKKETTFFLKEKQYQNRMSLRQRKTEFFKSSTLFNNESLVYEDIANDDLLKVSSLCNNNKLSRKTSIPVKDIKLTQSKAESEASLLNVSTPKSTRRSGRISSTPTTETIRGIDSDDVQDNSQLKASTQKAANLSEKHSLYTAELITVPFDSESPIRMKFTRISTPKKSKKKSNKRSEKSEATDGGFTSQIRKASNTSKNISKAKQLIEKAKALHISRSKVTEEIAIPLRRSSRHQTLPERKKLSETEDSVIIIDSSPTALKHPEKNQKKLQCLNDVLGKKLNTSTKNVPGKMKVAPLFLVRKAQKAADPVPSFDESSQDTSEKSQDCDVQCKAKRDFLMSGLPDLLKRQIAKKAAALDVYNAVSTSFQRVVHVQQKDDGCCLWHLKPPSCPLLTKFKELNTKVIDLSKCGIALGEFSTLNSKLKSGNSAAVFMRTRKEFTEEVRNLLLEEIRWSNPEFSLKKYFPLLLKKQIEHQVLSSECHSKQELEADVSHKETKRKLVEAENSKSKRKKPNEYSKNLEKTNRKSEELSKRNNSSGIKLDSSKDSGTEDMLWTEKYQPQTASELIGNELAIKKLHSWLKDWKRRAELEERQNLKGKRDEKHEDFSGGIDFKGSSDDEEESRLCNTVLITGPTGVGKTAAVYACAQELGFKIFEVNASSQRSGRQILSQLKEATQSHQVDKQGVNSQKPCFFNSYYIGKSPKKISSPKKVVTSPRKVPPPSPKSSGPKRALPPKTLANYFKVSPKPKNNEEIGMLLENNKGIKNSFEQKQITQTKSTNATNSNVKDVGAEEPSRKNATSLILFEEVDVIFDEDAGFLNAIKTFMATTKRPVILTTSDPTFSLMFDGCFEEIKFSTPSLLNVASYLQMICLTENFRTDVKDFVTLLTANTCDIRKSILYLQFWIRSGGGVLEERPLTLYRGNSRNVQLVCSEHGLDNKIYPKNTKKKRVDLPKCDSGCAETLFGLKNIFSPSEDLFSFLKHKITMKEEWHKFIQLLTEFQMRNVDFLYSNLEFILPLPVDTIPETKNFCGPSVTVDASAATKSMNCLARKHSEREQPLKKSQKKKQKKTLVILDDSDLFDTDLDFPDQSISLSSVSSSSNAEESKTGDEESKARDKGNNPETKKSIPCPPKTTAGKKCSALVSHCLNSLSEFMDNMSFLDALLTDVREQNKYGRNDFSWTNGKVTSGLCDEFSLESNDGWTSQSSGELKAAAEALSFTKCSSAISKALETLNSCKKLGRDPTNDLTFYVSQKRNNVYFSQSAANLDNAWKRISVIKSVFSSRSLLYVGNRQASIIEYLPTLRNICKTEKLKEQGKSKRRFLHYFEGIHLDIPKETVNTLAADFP
Procedure, shortened: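 Cells (2,000/well) received 5-Fluorouridine plus pin-transferred compound or DMSO and were incubated 16 hr at 37 °C, 5% CO2. Luciferase activity was read by ONE-Glo luminescence after 30 min at room temperature; inhibitors suppress the signal.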

[5] = target: ATPase family AAA domain-containing protein 5 (Homo sapiens) (UniProt Q96QE3); assay: qHTS screen for small molecules that inhibit ELG1-dependent DNA repair in human embryonic kidney (HEK293T) cells expressing luciferase-tagged ELG1: Hit Confirmation using MMS Stimulated ELG1 (AID 624249); settings: HEK293T luciferase-tagged ELG1 level; further: potency means the concentration at half of the fitted maximal effect; nearly all actives have a fitted effect of over 60% in size
Procedure, shortened: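 Cells carrying luciferase-tagged ELG1 receive compound and DNA-damaging MMS (final concentration 10 µM) roughly five hours after seeding. Sixteen hours on, Amplight detects luciferase, and activity loss marks blocked ELG1 function.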

[6] = qHTS screen for small molecules that inhibit ELG1-dependent DNA repair: Hit Confirmation with MMS Viability (AID 624251); settings: Cell viability with MMS;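 further: potency means the concentration at half of the fitted maximal effect; viability read 16 h after compound addition; nearly all actives have a fitted effect of over 60% in size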
Procedure, shortened: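 This confirmation step measures survival of ELG1-luciferase reporter HEK293T cells co-treated with test compounds and MMS at a final 10 µM, using CellTiter-Glo after a 16-hour incubation.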

[7] = target: Luciferin 4-monooxygenase (Photinus pyralis) (UniProt P08659); assay: qHTS screen for small molecules that inhibit ELG1-dependent DNA repair: Hit Confirmation in Biochemical Luciferin Assay (AID 624253); further: series mostly up to about 57 µM; on the % scale 0 is the no-effect control and ±100 the full control effect
Procedure, shortened: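 Steps: (1) dispense substrate reagent; (2) pin-transfer test compounds or DMSO vehicle; (3) add luciferase; (4) image luminescence with a CCD reader.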

[8] = target: Guanine nucleotide-binding protein G(i) subunit alpha-1 (Homo sapiens) (UniProt P63096); assay: qHTS Assay for Inhibitors of RGS12 GoLoco Motif Activity (Green Fluorophore) (AID 879);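 further: 0% = labeled peptide with Gαi1 and full inhibition = labeled peptide alone without protein; negative values mean loss of peptide binding seen as reduced polarization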
Sequence of Guanine nucleotide-binding protein G(i) subunit alpha-1 (Homo sapiens) (P63096 whole entry, looked up): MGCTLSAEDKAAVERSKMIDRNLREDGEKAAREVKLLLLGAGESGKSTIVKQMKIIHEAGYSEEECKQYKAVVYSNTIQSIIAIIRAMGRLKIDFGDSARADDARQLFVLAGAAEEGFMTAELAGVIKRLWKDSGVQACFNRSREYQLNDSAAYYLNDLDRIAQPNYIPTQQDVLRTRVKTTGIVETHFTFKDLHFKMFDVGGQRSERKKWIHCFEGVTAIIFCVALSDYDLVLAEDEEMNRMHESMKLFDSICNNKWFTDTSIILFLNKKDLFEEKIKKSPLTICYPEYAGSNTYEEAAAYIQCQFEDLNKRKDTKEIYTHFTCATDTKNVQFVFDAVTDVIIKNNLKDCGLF
Procedure, shortened: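 A drop in FITC polarization marked displacement of the FITC-tagged RGS12 GoLoco peptide (10 nM) from Gαi1 (50 nM). Compounds were incubated 10 min at room temperature in Tris pH 7.5 buffer containing 150 mM NaCl, 0.1 mM GDP and 0.05% NP40; unlabeled peptide titration served as control.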

[9] = target: Alpha-galactosidase (Coffea arabica) (UniProt Q42656); assay: Counterscreen for Glucocerebrosidase Inhibitors: qHTS Assay for Coffee Bean alpha-Galactosidase at pH 4.5 (AID 957);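 further: series mostly up to about 77 µM; plate controls were enzyme alone for no effect and no enzyme for full effect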
Sequence of Alpha-galactosidase (Coffea arabica) (Q42656 whole entry, looked up): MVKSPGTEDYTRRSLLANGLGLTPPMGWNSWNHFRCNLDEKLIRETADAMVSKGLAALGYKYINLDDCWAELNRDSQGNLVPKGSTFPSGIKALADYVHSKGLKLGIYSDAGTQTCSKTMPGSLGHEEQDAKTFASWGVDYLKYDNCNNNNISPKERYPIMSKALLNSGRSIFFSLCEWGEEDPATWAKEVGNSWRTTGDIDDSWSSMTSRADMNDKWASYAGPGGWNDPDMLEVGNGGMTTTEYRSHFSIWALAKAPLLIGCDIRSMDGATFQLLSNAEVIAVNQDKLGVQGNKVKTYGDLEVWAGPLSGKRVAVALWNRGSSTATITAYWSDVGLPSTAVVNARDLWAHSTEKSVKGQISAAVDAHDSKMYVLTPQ
Procedure, shortened: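 Enzyme is added first (2 nM final), then compounds titrated from 0.7 nM to 77 uM, then 80 uM 4-methylumbelliferyl alpha-D-galactopyranoside; after 20 min at room temperature a pH 10 NaOH/glycine stop precedes fluorescence reading at 365/440 nm.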

[10] = target: Alpha-galactosidase (Coffea arabica) (UniProt Q42656); assay: Counterscreen for Glucocerebrosidase Inhibitors: qHTS Assay for Coffee Bean alpha-Galactosidase at pH 5.9 (AID 998);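 further: plate controls were uninhibited enzyme for no effect and no-enzyme basal signal for full effect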
Procedure, shortened: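 In 50 mM citric acid pH 5.9 with 0.005% Tween-20, coffee bean enzyme hydrolyses 80 uM 4-MU alpha-D-galactopyranoside over 20 min at RT. Activity is normalized to controls; AC50 comes from Hill-modelled concentration-response data.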

[11] = target: Cytochrome P450 2D6 (Homo sapiens) (UniProt P10635); assay: qHTS Assay for Inhibitors and Substrates of Cytochrome P450 2D6 (AID 891); further: nearly all actives have a fitted effect of over 60% in size; further: potency means the concentration at half of the fitted maximal effect;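 on activity change, negative = inhibition: luciferin methyl ether substrate demethylated by CYP2D6 with NADPH regeneration; on the % scale 0 is the no-effect control and ±100 the full control effect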
Sequence of Cytochrome P450 2D6 (Homo sapiens) (P10635 whole entry, looked up): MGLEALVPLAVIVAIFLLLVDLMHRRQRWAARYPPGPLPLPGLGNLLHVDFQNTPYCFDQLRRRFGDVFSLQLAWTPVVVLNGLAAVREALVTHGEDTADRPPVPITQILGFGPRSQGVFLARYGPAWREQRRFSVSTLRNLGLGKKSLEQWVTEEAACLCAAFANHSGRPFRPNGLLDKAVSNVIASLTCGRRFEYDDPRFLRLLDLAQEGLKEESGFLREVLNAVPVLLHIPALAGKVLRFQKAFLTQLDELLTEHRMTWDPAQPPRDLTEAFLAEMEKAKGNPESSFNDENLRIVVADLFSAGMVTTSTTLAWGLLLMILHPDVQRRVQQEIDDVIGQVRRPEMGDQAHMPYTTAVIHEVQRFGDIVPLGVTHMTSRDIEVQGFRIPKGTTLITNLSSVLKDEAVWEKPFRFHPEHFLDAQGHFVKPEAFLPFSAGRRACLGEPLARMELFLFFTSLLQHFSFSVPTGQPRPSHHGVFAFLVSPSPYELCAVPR
Procedure, shortened: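 Luminescent read-out of luciferin formed by 5 nM human CYP2D6 demethylating 30 uM Luciferin-ME EGE (Km level) over 60 min at room temperature after NADPH regeneration addition. Data normalized to full inhibition by 1.43 uM quinidine.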

[12] = target: Cytochrome P450 2C19 (Homo sapiens) (UniProt P33261); assay: qHTS Assay for Inhibitors and Substrates of Cytochrome P450 2C19 (AID 899); further: potency means the concentration at half of the fitted maximal effect; nearly all actives have a fitted effect of over 60% in size
Sequence of Cytochrome P450 2C19 (Homo sapiens) (P33261 whole entry, looked up): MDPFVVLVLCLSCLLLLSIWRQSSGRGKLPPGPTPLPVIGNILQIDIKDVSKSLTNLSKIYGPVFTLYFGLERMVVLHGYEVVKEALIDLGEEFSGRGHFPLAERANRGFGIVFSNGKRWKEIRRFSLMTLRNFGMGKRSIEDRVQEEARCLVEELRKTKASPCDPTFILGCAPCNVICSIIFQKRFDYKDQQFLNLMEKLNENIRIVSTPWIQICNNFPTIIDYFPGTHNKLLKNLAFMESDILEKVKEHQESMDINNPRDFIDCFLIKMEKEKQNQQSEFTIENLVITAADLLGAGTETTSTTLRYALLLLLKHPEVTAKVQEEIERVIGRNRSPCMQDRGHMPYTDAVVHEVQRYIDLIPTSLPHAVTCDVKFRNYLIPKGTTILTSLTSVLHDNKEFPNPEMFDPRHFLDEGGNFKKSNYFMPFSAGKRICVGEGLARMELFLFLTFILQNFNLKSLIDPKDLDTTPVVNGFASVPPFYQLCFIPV
Procedure, shortened: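 In 50mM KPO4, the reaction held 5nM enzyme and KM-level (10uM) Luciferin-H EGE; it ran 60 min at 37C after NADPH regeneration and a 10 min compound preincubation. Luminescence values were scaled to 57uM ketoconazole as complete inhibition.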

[13] = qHTS assay for small molecule agonists of the antioxidant response element (ARE) signaling pathway (AID 651741; active means well fitted activation curve with a large enough effect in the signal ratio; the % refers to the signal ratio; further: potency means the concentration at half of the fitted maximal effect)
Procedure, shortened: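 Reporter: beta-lactamase under ARE, stably in HepG2. Exposure: 16 h, 37 C, compounds delivered in DMSO by pin tool after 5 h cell preincubation. Readout: FRET substrate fluorescence after 2 h at RT.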

[14] = qHTS assay for small molecule agonists of the antioxidant response element (ARE) signaling pathway measured by Nrf2-dependant transcriptional activity (AID 720636; active means well fitted curve in the direction sought with a large enough effect in the repeat runs; an effect the other way counts as inactive or inconclusive; further: potency means the concentration at half of the fitted maximal effect)
Procedure, shortened: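 Reporter gene assay, HepG2 ARE-luc: 16 hr compound, 37 C, 5% CO2; read-out luciferase luminescence.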

[15] = qHTS assay for small molecule activators of the human pregnane X receptor (PXR) signaling pathway (AID 720659; call rule not given here; further: 0% is about no effect)
[16] = qHTS assay for small molecule disruptors of the mitochondrial membrane potential - 1 hr assay (AID 651754; calls by dose curve; further: potency means the concentration at half of the fitted maximal effect; nearly all actives have a fitted effect of over 35% in size)
Procedure, shortened: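 Loss of mitochondrial potential shifts the cationic dye from red mitochondrial aggregates to green cytoplasmic monomers. Cells (HepG2) are treated with compound for 1 hr before a 30 min dye incubation at 37C.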

[17] = qHTS assay for small molecule disruptors of the mitochondrial membrane potential - 5 hr assay (AID 651755; calls by dose curve; further: potency means the concentration at half of the fitted maximal effect; nearly all actives have a fitted effect of over 40% in size)
Procedure, shortened: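 Seed HepG2 overnight, add compound, incubate 5 hr at 37C and 5% CO2, stain 30 min with Mito-MPS, then measure monomer (490/535 nm) and aggregate (540/590 nm) fluorescence.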

[18] = target: Nuclear receptor ROR-gamma (Homo sapiens) (UniProt P51449); assay: qHTS assay for small molecule antagonists of the retinoid-related orphan receptor gamma (ROR-gamma) signaling pathway (AID 651802)
Sequence of Nuclear receptor ROR-gamma (Homo sapiens) (P51449 whole entry, looked up): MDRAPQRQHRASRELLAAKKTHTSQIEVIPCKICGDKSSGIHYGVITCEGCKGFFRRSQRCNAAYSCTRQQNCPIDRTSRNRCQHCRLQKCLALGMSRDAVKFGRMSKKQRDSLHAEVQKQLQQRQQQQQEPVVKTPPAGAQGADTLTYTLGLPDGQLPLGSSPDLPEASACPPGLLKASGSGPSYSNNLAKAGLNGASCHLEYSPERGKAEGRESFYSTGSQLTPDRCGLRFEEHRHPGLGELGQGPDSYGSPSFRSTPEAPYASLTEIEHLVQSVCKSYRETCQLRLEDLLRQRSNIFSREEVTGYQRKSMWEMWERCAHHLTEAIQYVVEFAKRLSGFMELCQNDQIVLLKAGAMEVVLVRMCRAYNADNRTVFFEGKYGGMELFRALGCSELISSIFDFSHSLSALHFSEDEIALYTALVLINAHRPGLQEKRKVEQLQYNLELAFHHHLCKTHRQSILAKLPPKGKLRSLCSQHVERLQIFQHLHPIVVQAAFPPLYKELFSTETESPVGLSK
Procedure, shortened: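 Steps: cells dispensed; compound or DMSO transferred by pin tool; doxycycline added to induce the ROR response element-driven luciferase; plates held 16hr at 37C; ONE-Glo added and luminescence measured.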

Question: With `COc1cc(-c2ccc(-[n+]3nc(-c4ccccc4)nn3-c3ccc([N+](=O)[O-])cc3)c(OC)c2)ccc1-[n+]1nc(-c2ccccc2)nn1-c1ccc([N+](=O)[O-])cc1` as the molecule, how does the Potency [1] read?
Answer: 28.7 µM (active)

Question: And the Potency [2]?
Answer: 5.62 µM (active)

Question: Which Potency [3] does the source give for `CC(=O)[O][Sn]([c]1ccccc1)([c]1ccccc1)[c]1ccccc1` here?
Answer: 1.99 µM (active)

Question: And the Potency [4]?
Answer: 1.58 µM (active)

Question: And the Potency [5]?
Answer: 281 nM (active)

Question: What about the Potency [6] of the same molecule?
Answer: 281 nM (active)

Question: With `C[C@@H]1C[C@H]2CC[C@H](O2)[C@H](C)C(=O)O[C@@H](C)C[C@@H]2CC[C@@H](O2)[C@@H](C)C(=O)O[C@H](C)C[C@H]2CC[C@H](O2)[C@H](C)C(=O)O[C@@H](C)C[C@@H]2CC[C@@H](O2)[C@@H](C)C(=O)O1` as the molecule, how does the Potency [4] read?
Answer: 14.1 µM (active)

Question: What about the Potency [5] of the same molecule?
Answer: 88.9 nM (active)

Question: What about the Potency [6] of the same molecule?
Answer: 99.7 nM (active)

Question: And the outcome [7]?
Answer: inactive

Question: For `C[C@]12O[C@H](C[C@]1(O)CO)n1c3ccccc3c3c4c(c5c6ccccc6n2c5c31)CNC4=O`, which Potency [2] is on record?
Answer: 2.51 µM (active)

Question: With `C[C@@]12C=CC(=O)C=C1CC[C@@H]1C2=CC[C@]2(C)[C@@H]1CC[C@H]2C(=O)CN1CCN(c2cc(N3CCCC3)nc(N3CCCC3)n2)CC1` as the molecule, how does the Potency [8] read?
Answer: inactive

Question: What about the outcome [9] of the same molecule?
Answer: inactive

Question: And the outcome [10]?
Answer: inactive

Question: With `COC(=O)C1C(c2ccccc2)C2C(=O)c3c(OC)cc(OC)cc3O[C@@]12c1ccc(OC)cc1` (some centres undefined) as the molecule, how does the activity change, negative = inhibition [11] read?
Answer: -16.4% [at 11.4 µM]

Question: Which Potency [11] does the source give for `COCOc1ccc(Br)cc1C(=O)/C=C\c1ccc2c(c1)OCO2` here?
Answer: 3.16 µM (active)

Question: What about the Potency [12] of the same molecule?
Answer: 63.1 nM (active)

Question: Which Potency [12] does the source give for `O=[N+]([O-])c1ccc(S(=O)(=O)Cc2ccccc2)c([N+](=O)[O-])c1` here?
Answer: 2000 nM (active)

Question: Which Potency [13] does the source give for `[Cl][Sn]([c]1ccccc1)([c]1ccccc1)[c]1ccccc1` here?
Answer: 486 nM (active)

Question: And the Potency [14]?
Answer: 486 nM (active)

Question: What about the outcome [15] of the same molecule?
Answer: inactive

Question: With `Oc1cc(Cl)cc(Cl)c1Cl` as the molecule, how does the Potency [16] read?
Answer: 42.2 µM (active)

Question: What about the Potency [17] of the same molecule?
Answer: 42.2 µM (active)

Question: What about the Potency [18] of the same molecule?
Answer: 18.8 µM (active)
